Test results taken from the supplement of paper PMC11001985.
Unmarked numbers belong to inactive results.

Molecular target: WLS (lysine site: K217) (UniProt Q5T9L3)
Test: lysine labeling ratio R10:1 (500 µM / 50 µM probe), SILAC-ABPP in living cells; higher = lower intrinsic lysine reactivity toward the probe, active = 2 or less
Conditions: HeLa; probe concentrations 500 vs 50 µM
Procedure: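 Living HeLa cells (SILAC light/heavy) in PBS at room temperature were labeled with 50 µM versus 500 µM of the lysine-reactive, reductant-cleavable probe OPA-S-S-alkyne (SILAC labeling time not stated). Probe-modified peptides were CuAAC-biotinylated, captured on neutravidin and eluted with DTT/IAA, then quantified by LC-MS/MS. R = median peptide ratio per lysine (500/50 µM), combined over 3 forward and 3 reverse SILAC replicates. Ratios are capped at 20; R < 2 = hyper-reactive.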

WLS (lysine site: K217), sequence (Q5T9L3 whole entry): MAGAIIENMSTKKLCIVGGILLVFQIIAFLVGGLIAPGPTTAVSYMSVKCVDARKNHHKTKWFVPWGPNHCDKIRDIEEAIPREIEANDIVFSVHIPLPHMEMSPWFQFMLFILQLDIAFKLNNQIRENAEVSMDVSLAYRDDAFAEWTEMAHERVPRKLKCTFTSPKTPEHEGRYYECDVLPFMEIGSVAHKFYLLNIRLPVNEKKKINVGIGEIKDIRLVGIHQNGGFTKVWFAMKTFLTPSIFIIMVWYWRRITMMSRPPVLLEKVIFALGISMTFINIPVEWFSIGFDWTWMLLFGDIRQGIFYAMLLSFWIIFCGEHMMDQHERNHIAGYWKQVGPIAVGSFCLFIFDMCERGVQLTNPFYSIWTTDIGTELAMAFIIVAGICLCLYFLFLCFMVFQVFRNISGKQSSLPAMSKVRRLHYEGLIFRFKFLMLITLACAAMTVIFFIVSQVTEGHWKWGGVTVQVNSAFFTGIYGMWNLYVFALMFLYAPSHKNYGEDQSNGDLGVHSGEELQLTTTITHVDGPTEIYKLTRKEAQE

| Compound | lysine labeling ratio R10:1 |
| --- | --- |
| C#CCNC(=O)CCSSCCC(=O)NCCc1ccc(C=O)c(C=O)c1 | 2.13 |
